# Rows were chosen to be rich in hits. Some 7% of all compounds tested hit in one or more screens of this group.
# AHR act: activates the human aryl hydrocarbon receptor. AID 2796. hit rate 2.5% among 320,000. AHR-responsive luciferase reporter cells, luminescence. P35869. activation, % at 5 µM; in the data active means activation above about 47%
# NR3A LBD binder: modulators (binders) of human NR3A ligand-binding domain | NR3A LBD differential scanning fluorimetry, Tm shift; 0% = protein alone, 100% = glycine-bound protein | Tm shift relative to glycine control, % at 25 µM | hit rate 2.5% among 340,000 | AID 1259313;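 active means melting temperature shift of at least 10% of the positive control shift, at one fixed dose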
# rCAG RNA binder: r(CAG) repeat RNA binding; TO-PRO-1 dye displacement fluorescence; inhibition, % at 3 µM; hit rate 1.3% among 370,000; AID 651821;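 active means inhibition above the plate cutoff, the mean of all test compounds on that plate plus 3 SD, cut at about 35% in these data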;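 further: higher means more dye released from RNA so lower well fluorescence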
# ADAM10 inh: inhibitors of human ADAM10 | hit rate 0.62% among 370,000 | inhibition, % at 7 µM | recombinant ADAM10, EDANS/DABCYL FRET peptide cleavage, 3 h | O14672;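 active means inhibition above a per-campaign cutoff equal to the mean of compounds falling between control-based bounds plus 3 SD, cut at about 20% in these data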
# Target sequence (O14672 214-748 limits assumed): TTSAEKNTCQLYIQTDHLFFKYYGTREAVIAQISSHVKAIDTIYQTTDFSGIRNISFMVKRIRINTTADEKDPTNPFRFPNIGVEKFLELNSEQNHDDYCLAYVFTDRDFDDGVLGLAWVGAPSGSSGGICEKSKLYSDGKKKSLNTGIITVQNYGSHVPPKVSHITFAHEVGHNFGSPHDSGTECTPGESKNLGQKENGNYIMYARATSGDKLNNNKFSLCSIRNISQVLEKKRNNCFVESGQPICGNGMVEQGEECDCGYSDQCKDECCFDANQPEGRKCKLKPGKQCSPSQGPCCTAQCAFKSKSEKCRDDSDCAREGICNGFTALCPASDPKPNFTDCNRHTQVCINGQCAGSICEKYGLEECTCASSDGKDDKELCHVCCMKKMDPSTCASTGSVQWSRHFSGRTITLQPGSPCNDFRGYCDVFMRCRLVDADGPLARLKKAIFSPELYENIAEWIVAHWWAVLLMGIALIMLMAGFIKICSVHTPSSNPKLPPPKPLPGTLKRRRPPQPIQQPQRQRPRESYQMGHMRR
# ADAM17 inh: inhibits human ADAM17; hit rate 0.83% among 370,000; inhibition, % at 6.95 µM; recombinant ADAM17, EDANS/DABCYL FRET peptide cleavage;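 active means inhibition above the mean of compounds lying between control limits plus 3 SD, set per campaign, cut at about 8.5% in these data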
# KLK7 zymogen act: proKLK7 (human) activation, primary screen. P49862. purified proKLK7, EDANS-DABCYL substrate fluorescence; 100% is mature enzyme control, 0% vehicle. hit rate 0.9% among 370,000. activation, % at 7 µM;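 active means activation above the mean of all tested compounds plus 3 SD, computed per campaign excluding outliers beyond control limits, cut at about 13% in these data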
# Numbers stand for hits; – = inactive; · = not tested or not shown; ! = not confirmed by another sample.
SMILES,AHR act,NR3A LBD binder,rCAG RNA binder,ADAM10 inh,ADAM17 inh,KLK7 zymogen act
COc1ccc(C2C(C(=O)N3CCC(C)CC3)CC(=O)N2c2ccc(OC)cc2)cc1 (stereo not given),·,·,–,–,–,–
Cc1nc(C)c(NC(=O)N2CCc3ccccc32)cc1NC(=O)N1CCc2ccccc21,50,–,–,–,–,–
Cc1ccccc1Cn1cc(COC(=O)NCC(C)C)nn1,·,·,–,–,–,–
COCCCNc1nc(N)c([N+](=O)[O-])c(Nc2ccccc2OC)n1,56,–,–,–,–,–
CCCc1cc2c(=O)c(-c3cscn3)c(C(=O)OCC)oc2cc1O,–,–,–,–,–,–
CCn1ncc(Br)c1C(=O)Nc1ccccc1OC,49,–,–,–,–,–
O=C(NCc1cccs1)c1cc2c(s1)-c1ccccc1OC2,–,–,–,–,–,–
Cc1cccc(CN[C@@H]2CC[C@@]34CCCN3C(=O)CCC[C@H]4C2)c1,·,·,·,–,–,·
S=C1Cc2ccccc2N1,·,–,44,–,–,–
Cc1ccc(N=Nc2ccc(O)c3ncccc23)cc1,47,–,–,–,–,–
CN(C)c1cccc(F)c1C(=O)NC(=O)Nc1ccc(Cl)cc1,·,11,–,–,–,–
CCOc1ccc(/C=N/NC(=O)c2nnn(-c3nonc3N)c2CN2CCC(C)CC2)cc1,–,11,–,–,–,–
CC(C)c1c(O)ccc2c1CC[C@H]1C(C)(C)CCC[C@]21C,·,22,–,–,–,–
Cc1ccc(Cn2nnc3c2-c2ccccc2S(=O)(=O)N(C2CC2)C3)cc1,·,·,–,–,–,–
CC(C)(C)c1cc(C(=O)Nc2cccc3ccccc23)ccn1,–,683,–,–,–,–
CCCC(=O)OC12CCCN(C1)/C(=C/c1cccc(N(C)C)c1)C2 (stereo not given),·,·,–,–,–,–
COc1cc2oc(=O)cc(-c3ccc(-c4ccc(C(F)(F)F)cc4)cc3)c2c(OC)c1OC,·,–,·,·,·,·
Cc1ccc2c(c1)C(=NC1CCCCC1)c1cc3ccccc3nc1-2,–,–,–,–,–,–
O=[N+]([O-])CC(=Nc1ccc(Cl)cc1)N/N=C\c1oc(O)c2ccccc12,95,–,53,–,–,–
CCOC(=O)N1CCN(C(=O)C[C@H]2C(=O)N(CCCOC)C3=CCCC[C@@]32C(=O)OCC)CC1,·,·,–,–,–,–
CCc1cc(-c2n[nH]c(C)c2Oc2ccc(C(C)C)cc2)c(O)cc1O,–,32,–,–,–,–
CCOc1ccc(S(=O)(=O)Nc2nc3ccccc3nc2Nc2ccc(N3CCOCC3)cc2)cc1,–,14.6,–,–,–,–
COc1cc(/C=C2/NC(=O)NC2=O)cc(Br)c1OCc1cccc(C(=O)O)c1,–,–,–,–,–,–
Cc1cc(N)n2nc(-c3ccccc3)cc2n1,–,–,–,–,–,–
CC(NC(=O)COC(=O)CNS(=O)(=O)/C=C/c1ccccc1)c1ccccc1 (stereo not given),–,–,–,–,–,–
SMILES,AHR act,NR3A LBD binder,rCAG RNA binder,ADAM10 inh,ADAM17 inh,KLK7 zymogen act
COC(=O)c1cc(S(=O)(=O)NCCN2CCOCC2)cn1C,–,–,–,–,–,–
CCCC[C@H]1C2CC(OC(=O)NCCCc3ccccc3)C(C2)[C@H]2CCCCN21 (stereo not given in full),·,·,–,–,–,–
CCC(=O)OCCCN1CCC2(CCCCC2)C1=O,·,·,·,–,–,·
CCc1ccc(NC(=O)COC(=O)/C(=C/c2ccccc2OC)c2ccccc2)cc1,–,23,–,–,–,–
O=C(NC1C2CC3CC(C2)CC1C3)C1CCCCC1 (stereo not given),–,–,–,–,8.6,–
O=C1C=C(Nc2ccccc2O)c2ccccc2C1=O,71.5,–,–,–,–,–
CCn1c(-c2cccnc2Cl)nc2cc(Cl)c(Cl)cc21,52,–,–,–,–,–
Cc1cc(C)nc(SCC(=O)N/N=C\c2sccc2C)n1,63.0,–,–,–,–,–
Cc1csc(NC(=O)/C=C/c2ccc3c(c2)OCO3)n1,–,–,–,–,–,–
COc1cccc(C2NC(=S)NC(C)=C2C(C)=O)c1 (stereo not given),·,·,–,–,–,–
COc1cccc(C(C(=O)NCc2ccccc2)N(C(=O)c2csnn2)C2CC2)c1 (stereo not given),–,–,–,–,–,–
C=CCn1c(=NC(=O)C2CC2)sc2cc(NC(C)=O)ccc21,62,–,–,–,–,–
CNc1cc([N+](=O)[O-])ccc1N/C=C/C(=O)c1ccc2c(c1)OCO2,–,13,–,–,–,–
COc1ccc(NC(=O)c2sc(NC(=O)C3CC3)nc2C)cc1,–,–,–,–,–,–
O=C(O)c1ccccc1-c1ccccc1C(=O)NNc1ccccc1,–,14,–,–,–,–
COc1cc(/C=N/NC(=O)COc2ccc(C)cc2)ccc1OC(=O)c1cccs1,–,–,–,–,–,–
Nc1nc(Cl)cc(N2CCC(c3cc(-c4ccc(Cl)cc4Cl)n[nH]3)CC2)n1,–,13.0,–,–,–,–
O=C(N/N=C/c1cccc2ccccc12)c1cccnc1,53,–,–,–,–,–
C/C(=N\N=c1/sc2ccccc2n1C)c1ccc(N2CCOCC2)cc1,53,–,–,–,–,–
CC1=NN(c2ccccc2)C(c2ccco2)C1 (stereo not given),·,–,–,–,–,–
O=C1c2ccccc2S(=O)N1c1cccc(F)c1 (stereo not given),·,·,–,–,–,–
COc1ccc(-c2nc3ccc(C)cn3c2Cc2ccccc2C(F)(F)F)cc1OC,·,·,–,–,–,–
Nc1[nH]c(C(=O)c2ccccc2)c(-c2ccc3ccccc3c2)c1C(=O)NCCc1ccc(Cl)cc1,·,·,·,–,–,·
Cc1ccc(S(=O)(=O)NC(=O)C2(C)CCN2C(=O)CC2CCCC2)cc1 (stereo not given),·,·,–,–,–,–
COC(=O)[C@]12C[C@H](CC(=O)NCCCCc3ccccc3)C(=O)N(CCC3=CCCCC3)C1=C[C@H](C(C)(C)C)O[C@@H]2C,·,·,–,–,–,–
SMILES,AHR act,NR3A LBD binder,rCAG RNA binder,ADAM10 inh,ADAM17 inh,KLK7 zymogen act
Cc1ccc(CN2CCCCC(NC(=O)Cc3cccs3)C2=O)cc1 (stereo not given),·,·,–,–,–,–
C[C@@H](NC(=O)C[C@H]1CC[C@H]2[C@@H](COc3ccc(NC(=O)Nc4ccccc4)cc3C(=O)N2C)O1)c1ccccc1,·,·,–,–,–,–
COCCNC(=O)C1Cc2c(-c3cccc(NC(C)=O)c3)ccnc2O1 (stereo not given),·,·,–,–,–,–
CN[C@H]1C[C@H]2c3[nH]c4c(-c5ccc6c(c5)OCO6)cccc4c3CCN2C[C@H]1[C@H](C)O,·,·,–,–,–,–
COC(=O)C1=CN(Cc2ccc(F)cc2)C=C(C(=O)OC)C1c1ccc(O)c(OC)c1,·,–,–,–,–,–
COc1cccc2cc(-c3nc4ccccc4[nH]3)c(=O)oc12,72,–,–,–,–,–
C/C(=N/NC(=O)c1ccncc1)c1ccc(NC(=O)c2ccccc2)cc1,·,–,–,–,–,–
